# The supplement of paper PMC7695840
# Counter-ions that a name gives are not always drawn.
# Experiments:
# [1] = tested on: Staphylococcus aureus MW2 delta-mecA (mecA-); assay: normalized GFP fluorescence (growth of mecA- strain) (fraction of control range); higher = more growth of mecA- strain; settings: compound concentration: 150 uM; cefoxitin: subinhibitory; fluorescent label: GFP
# Summary of the method: (§1)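 Two pre-induced S. aureus MW2 strains, one with the gene labeled by DsRed and one lacking it labeled by GFP, were mixed 1:1 in LB with a subinhibitory antibiotic dose set daily. The mix went at 5 µL/well onto 150 μM compound (1.5% DMSO) in 1536-well plates, single replicate, and grew unshaken 20 h at 37 °C, 90% humidity. DsRed (540/590) and GFP (485/520) values were scaled per plate between single-strain control medians, and plates with high untreated ratios or rows with DsRed/GFP >10 were left out.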
# [2] = tested on: Staphylococcus aureus MW2 (mecA+); assay: normalized DsRed fluorescence (growth of mecA+ strain) (fraction of control range); higher = more growth of mecA+ strain; settings: compound concentration: 150 uM; cefoxitin: subinhibitory; fluorescent label: DsRed
# Summary of the method: as §1
Structure (SMILES),normalized GFP fluorescence [1],normalized DsRed fluorescence [2]
CN(C)CCc1c[nH]c2ccc(CS(=O)(=O)N3CCCC3)cc12,0.546,1
Cc1cc2nc3c(=O)[nH]c(=O)nc-3n(CC(O)C(O)C(O)COP(=O)(O)O)c2cc1C (centres undefined),0.933,0.535
CC(=O)c1ccc2c(c1)N(CCCN(C)C)c1ccccc1S2,0.165,1.27
COc1cc2c3cc1Oc1cc(ccc1O)C[C@@H]1c4c(cc(OC)c(O)c4Oc4ccc(cc4)C[C@@H]3N(C)CC2)CC[N+]1(C)C,0.357,0.607
C[C@]12CC[C@@H]3c4ccc(O)cc4CC[C@H]3[C@@H]1CCC2=O [Estrone],0.136,1.11
COC(=O)[C@H]1[C@H]2C[C@@H]3c4[nH]c5cc(OC)ccc5c4CCN3C[C@H]2C[C@@H](OC(=O)c2cc(OC)c(OC)c(OC)c2)[C@@H]1OC,0.0258,1.04
CNC(=O)c1ccc(N2C(=S)N(c3ccc(C#N)c(C(F)(F)F)c3)C(=O)C2(C)C)cc1F [MDV3100 (Enzalutamide)],0.245,0.592
CC(=O)Oc1cccc(O)c1,0.353,0.584
CC(C)NCC(O)c1ccc(O)c(O)c1 (centres undefined) [Isoprenaline hydrochloride],0.458,0.758
CCOC(=O)[C@H](CCc1ccccc1)N[C@@H](C)C(=O)N1CCC[C@H]1C(=O)O,0.325,0.611
CNCc1ccc(-c2[nH]c3cc(F)cc4c3c2CCNC4=O)cc1,0.424,0.641
Nc1ncnc2c1ncn2[C@@H]1O[C@H](CO)[C@@H](O)[C@@H]1O,0.428,0.346
Cc1ncc([N+](=O)[O-])n1CCO,0.562,0.581
CCCCCCOC(=O)NC(=N)c1ccc(NCc2nc3cc(C(=O)N(CCC(=O)OCC)c4ccccn4)ccc3n2C)cc1 [BIBR-1048 (Dabigatran)],0.0654,0.815
CCCCC(=O)O[C@]1(C(=O)CO)CC[C@H]2[C@@H]3CCC4=CC(=O)CC[C@]4(C)[C@H]3[C@@H](O)C[C@@]21C,0.382,0.447
CCC(=O)O[C@H](CC(=O)O)C[N+](C)(C)C,0.307,1.23
Cc1nnc(NS(=O)(=O)c2ccc(N)cc2)s1,0.326,1.88
Clc1ccccc1CN1CCc2sccc2C1,0.281,0.684
Nc1ccn([C@@H]2CS[C@H](CO)O2)c(=O)n1,0.367,0.767

Structure (SMILES),normalized GFP fluorescence [1],normalized DsRed fluorescence [2]
c1ccc2c(CC3=NCCN3)cccc2c1,0.526,0.668
Nc1ncnc2c1ncn2[C@@H]1O[C@H](COP(=O)(O)O)[C@@H](O)[C@H]1O,0.4,0.484
CCC(C)CCCCC(=O)NC(CCN)C(=O)NC(C(=O)NC(CCN)C(=O)NC1CCNC(=O)C(C(C)O)NC(=O)C(CCN)NC(=O)C(CCN)NC(=O)C(CC(C)C)NC(=O)C(Cc2ccccc2)NC(=O)C(CCN)NC1=O)C(C)O (centres undefined),0.159,1.05
COc1cc2nc(N(C)CCCNC(=O)C3CCCO3)nc(N)c2cc1OC (centres undefined),0.343,0.686
CCc1ccc(CCOc2ccc(CC3SC(=O)NC3=O)cc2)nc1 (centres undefined),0.499,0.952
NC(=O)c1cc[n+](CC2=C(C(=O)O)N3C(=O)[C@@H](NC(=O)[C@@H](c4ccccc4)S(=O)(=O)[O-])[C@H]3SC2)cc1,0.172,1.03
Cc1nc(Nc2ncc(C(=O)Nc3c(C)cccc3Cl)s2)cc(N2CCN(CCO)CC2)n1,0.0741,0.816
COc1cc(NS(=O)(=O)c2ccc(N)cc2)nc(OC)n1,0.338,1.32
CCOC(=O)[C@H](CCc1ccccc1)N[C@@H](C)C(=O)N1Cc2cc(OC)c(OC)cc2C[C@H]1C(=O)O [Moexipril HCl],0.373,0.48
CC(C)(Oc1ccc(CCNC(=O)c2ccc(Cl)cc2)cc1)C(=O)O,0.407,0.804
CCOC(=O)n1ccn(C)c1=S [Carbimazole],0.708,0.813
CCOc1cc2ncc(C#N)c(Nc3ccc(OCc4ccccn4)c(Cl)c3)c2cc1NC(=O)/C=C/CN(C)C [Neratinib (HKI-272)],0.0386,0.921
CC(C)c1ccc2oc3nc(N)c(C(=O)O)cc3c(=O)c2c1,0.212,0.319
CO[C@H]1C[C@@H]2CC[C@@H](C)[C@@](O)(O2)C(=O)C(=O)N2CCCC[C@H]2C(=O)O[C@H]([C@H](C)C[C@@H]2CC[C@@H](OCCO)[C@H](OC)C2)CC(=O)[C@H](C)/C=C(\C)[C@@H](O)[C@@H](OC)C(=O)[C@H](C)C[C@H](C)/C=C/C=C/C=C/1C [Everolimus (RAD001)],-0.00462,1.72
Cc1ccc(/C(=C\CN2CCCC2)c2ccccn2)cc1,0.244,0.576
CCC1(c2ccccc2)NC(=O)N(C)C1=O (centres undefined),0.794,0.963
Nc1nc2c(ncn2COC(CO)CO)c(=O)[nH]1,0.466,0.948
O=C1C(O)=C([C@H]2CC[C@H](c3ccc(Cl)cc3)CC2)C(=O)c2ccccc21 [Atovaquone (Atavaquone)],0.714,0.498
